Compound activity as filed in PubChem.
ELG1 DNA repair: qHTS screen for small molecules that inhibit ELG1-dependent DNA repair in human embryonic kidney (HEK293T) cells expressing luciferase-tagged ELG1. actives 2.3% (n = 330,000). Potency, µM (titrated, usually from 46.1 µM), for the others: at the top dose activity change, negative = inhibition, actives largely listed as inhibitors. HEK293T ELG1-luciferase reporter, luminescence, 16 h; DNA damage induced by 5-fluorouridine; also: potency is read from the fitted curve at half-maximal effect; nearly all actives have a fitted effect of over 55% in size
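Quantitative HTS, concentration-response format. 2,000 cells/well co-treated with 5-fluorouridine and compound, 16 hr in 5% CO2 at 37 °C; ONE-Glo luminescence read after 30 min.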
RORgamma inh: qHTS for inhibitors of ROR gamma transcriptional activity; Nuclear receptor ROR-gamma (Mus musculus), P51450; Drosophila S2 Gal4-RORgamma UAS-luciferase reporter, 20 h; Potency, µM (top dose mostly 53.6 µM), inactives show top-dose activity change, negative = inhibition, actives largely listed as inhibitors; actives 5.4% (n = 310,000); AID 2551, 2010; also: potency is read from the fitted curve at half-maximal effect; nearly all actives have a fitted effect of over 60% in size
Target sequence (P51450 whole entry, looked up, the tested form may be a part): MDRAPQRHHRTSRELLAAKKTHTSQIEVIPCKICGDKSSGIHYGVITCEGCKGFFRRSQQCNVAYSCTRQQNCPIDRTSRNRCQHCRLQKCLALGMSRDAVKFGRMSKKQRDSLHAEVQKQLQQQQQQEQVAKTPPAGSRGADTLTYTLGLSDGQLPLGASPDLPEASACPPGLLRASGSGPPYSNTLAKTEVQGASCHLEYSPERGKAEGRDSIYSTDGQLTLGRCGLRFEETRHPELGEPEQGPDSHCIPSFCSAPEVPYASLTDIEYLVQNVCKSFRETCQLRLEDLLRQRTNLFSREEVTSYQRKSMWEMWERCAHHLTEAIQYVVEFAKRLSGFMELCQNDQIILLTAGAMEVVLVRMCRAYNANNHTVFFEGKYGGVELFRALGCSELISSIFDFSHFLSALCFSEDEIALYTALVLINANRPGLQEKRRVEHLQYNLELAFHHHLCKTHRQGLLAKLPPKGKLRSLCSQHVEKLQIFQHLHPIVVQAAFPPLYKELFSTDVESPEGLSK
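Luminescence from a UAS-regulated Photinus luciferase reporter in stably transfected Drosophila Schneider cells is measured; decreased signal marks ROR gamma inhibition. Fusion expression is induced by 700 uM copper sulfate for 20 hr.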
B2AR arrestin: qHTS assay of beta-arrestin-biased ligands of beta2-adrenergic receptor; beta-arrestin recruitment to beta2AR, cell-based reporter; actives 0.02% (n = 330,000); Potency, µM (series often up to 46.1 µM), for inactives: top-dose activation, usual class: activators; Beta-2 adrenergic receptor (Homo sapiens), P07550;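 also: potency is read from the fitted curve at half-maximal effect; 0% = DMSO controls and full agonism = EC100 isoproterenol or metaproterenol; nearly all actives have a fitted effect of over 65% in size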
Gal4-VP16 FLuc: VP16 counterscreen qHTS for inhibitors of ROR gamma transcriptional activity; Drosophila S2 Gal4-VP16 UAS-luciferase, luminescence, 20 h; Potency, µM (doses to about 53.6 µM), for inactives: at the highest dose activity, negative = inhibition, hits mostly inhibitors; actives 3.5% (n = 310,000); AID 2546, 2010;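 also: Gal4-VP16 expression switched on by copper sulfate through the metallothionein promoter; potency is read from the fitted curve at half-maximal effect; nearly all actives have a fitted effect of over 50% in size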
TSHR antagonist: Antagonists of the Thyroid Stimulating Hormone Receptor: HTS campaign; Thyrotropin receptor (Homo sapiens), P16473; TSHR-expressing cells, TSH-stimulated cAMP HTRF, 2 h; hits give low values; activity change, negative = inhibition, % at 11.5 µM; actives 0.2% (n = 330,000); AID 504810, 2011;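 active = activity change below a set negative limit, meaning inhibition stronger than a set level, cut at about -70% in these data; inconclusive = activity change between two set negative limits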
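Competitive HTRF cAMP read-out (cryptate anti-cAMP antibody, cAMP-d2; 30 min, room temperature) in freshly harvested TSHR cells. Compounds added before TSH at EC80 (4nM final), followed by 2 hours' incubation at 37 deg C.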
Numbers without * were called inactive; ? = inconclusive; . = no result shown; [ ] = remark or other dose. In the library only some 7.5% were active in any assay of this set; here they are far more common. Unless noted, calls follow the shape of the dose curve; as a rule, active = well fitted curve in the direction sought with a large enough effect; inconclusive = small, poorly fitted or top-dose-only effect, or another doubt; inactive = no such curve, though single readings can be large; an effect the other way counts as inactive or inconclusive. Unless noted, % is scaled to controls: 0 for no effect and ±100 for the full control effect.

SMILES | ELG1 DNA repair | RORgamma inh | B2AR arrestin | Gal4-VP16 FLuc | TSHR antagonist
CC(=O)NC(=S)Nc1ccccc1N1CCN(C(=O)c2ccccc2)CC1 | ? | 6.3µM* | 0% | 5µM* | -8
Fc1ccc(/C=N/NC2=Nc3cccc4cccc2c34)cc1 | ? | 1.1µM* | 0% | ? | -13
COc1cccc(N=Nc2ccc(O)c3ncccc23)c1 | ? | 0.32µM* | -1% | -94% | 2
COc1ccc(NS(=O)(=O)c2cn(C)nc2C)cc1 | 0% | -1% | 0% | 0% | -3
Fc1cccc(Cl)c1C1Nc2cccc3cccc(c23)N1 | -14% | . | ? | . | -17
COc1ccc(-c2c(=O)n(OCc3ccccn3)c3ccccc3[n+]2[O-])cc1OC | 13µM* | 5% | 0% | 1% | -15
COc1ccc(NC(=O)CCOc2ccccc2F)cc1S(=O)(=O)N1CCCCC1 | 23µM* | . | 0% | . | -13
COc1ccc(-n2nc(C(=O)NCC(=O)Nc3cc(OC)ccc3OC)c3ccccc3c2=O)cc1 | 13µM* | 15% | 0% | -22% | 9
CC1CCN(C(=O)c2ccc(NS(=O)(=O)c3ccc4[nH]c(=O)[nH]c4c3)cc2)CC1 | 0% | . | 0% | . | 3
C=CCOc1ccccc1/C=N/NC(=O)Cc1ccc(C)cc1 | 1% | 11µM* | -1% | ? | 11
Cc1ccc(-c2nnc(SCC(=O)CC(=O)Nc3ccccc3)n2-c2ccccc2)cc1 | -11% | 3.5µM* | 0% | ? | 3
O=C(N/N=C/c1cc([N+](=O)[O-])cc(Br)c1O)C12CC3CCC(CC(C3)C1)C2 | 23µM* | 5µM* | 4% | 4µM* | 3
COc1cc(/C=C/C(=O)N2CCC=CC2=O)cc(OC)c1OC | ? | 3.5µM* | 0% | 7.9µM* | 4
Cc1ccc(NCCCCO)cc1C | -11% | -10% | 0% | 5% | -3
COc1ccc(C(=O)NC(=S)Nc2ccc(N3CCN(C(C)=O)CC3)cc2)cc1[N+](=O)[O-] | -27% | ? | 1% | 18µM* | 0
N#Cc1ccsc1NC(=O)CN(Cc1ccccc1)Cc1ccccc1 | -10% | 13% | -1% | -4% | -16
CC(=O)NCCC(=O)Nc1sc2c(c1-c1nc3ccccc3[nH]1)CCCC2 | 15µM* | -17% | 0% | 1% | -19
c1ccc(-c2cccc(N3CC[C@@]4(CCCNC4)C3)c2)cc1 | . | -23% | . | 0% | .
COc1ccc(NC(=S)NC(C)Cc2cccs2)cc1 (stereo not given) | 6% | 14µM* | 6% | 2.8µM* | -5
CCC1(c2ccc(O)cc2)NC(=O)N(C)C1=O (stereo not given) | . | 0% | . | -3% | .
O=C(NCCN1C(=O)CCC1=O)c1ccncc1 | -3% | 5.6µM* | 0% | -2% | 1
C=CCNC(=S)NNC(=O)c1ccc(OCCCC)cc1 | -8% | 8.9µM* | 0% | ? | 7
CC(C)(C)c1ccc(O)c(O)c1 | 23% | ? | -2% | ? | 22
CO[C@@H](CCO)C[C@H]1O[C@H](C(=O)OC(C)C)CC[C@@H]1C | . | 0% | . | -14% | .
O=C1NC(=O)[C@@]2(CCOc3ccc(F)cc32)N1 | . | 4% | . | -5% | .
SMILES | ELG1 DNA repair | RORgamma inh | B2AR arrestin | Gal4-VP16 FLuc | TSHR antagonist
CCN(CC)CCCNC(=O)CCC(=O)NNc1nc2ccccc2c2nc(C)nn12 | 21% | 18µM* | ? | ? | 8
C=C(NCc1ccccc1)c1ccccc1O | . | 2% | . | 6% | .
COc1cc(/C=N/NC(=O)c2ccc3c(c2)OCCO3)cc(Br)c1O | ? | 16µM* | 0% | ? | -16
Cc1ccccc1C(=O)N1CCN(c2ccc(NC(=S)NC(=O)c3ccco3)cc2)CC1 | ? | 16µM* | 0% | ? | -41
O=S(=O)(c1cccs1)N1CCN(CC(O)COc2cc(Cl)ccc2Cl)CC1 (stereo not given) | 8.2µM* | -10% | 0% | 18µM* | ?
COC(=O)CCC[N+](C)(C)C | . | 0% | . | -7% | .
COc1ccc(OC)c(C=NNC(=O)c2ccc(NS(=O)(=O)c3cccs3)cc2)c1 | 2% | . | 0% | . | -3
Cc1ccc(NS(=O)(=O)c2cc(NC(=O)c3ccc4c(c3)NC(=O)CS4)ccc2Cl)c(C)c1 | 23µM* | ? | 0% | 1% | ?
COc1ccccc1-c1c(-c2ccc(O)cc2O)n[nH]c1C(F)(F)F | 5.8µM* | ? | 0% | 11% | 2
Cc1ccc(C(=O)NC(=S)Nc2ccc(CN3CCOCC3)cc2)cc1 | 1% | 14µM* | 0% | ? | -6
COc1ccc(/C=C/c2ccc3cccc(O)c3n2)c(OC)c1OC | ? | 3.2µM* | ? | ? | -4
Cc1nc2ccc(Br)cn2c1C(=O)N/N=C\c1ccccc1Cl | 0% | 7.1µM* | 0% | ? | -7
C=CCNC(=S)N/N=C(\C)c1cccc(OC)c1 | 1% | 0.79µM* | ? | 0.89µM* | -1
COc1cc(/C=N/NC(N)=S)cc(Br)c1OCc1ccccc1F | 23µM* | 1µM* | 0% | 4.5µM* | -2
O=C(NCCN1CCN(C(=O)c2ccc(F)cc2)CC1)c1ccc(F)cc1 | 2% | 6% | 0% | 4% | -1
O=C(NCc1ccncc1)C(=O)N/N=C/c1ccc(OCc2ccccc2)cc1 | ? | 6% | 7% | -10% | -4
COc1ccccc1CNC(=O)C1CCN(Cc2nc(-c3cccc(Cl)c3)oc2C)CC1 | ? | -4% | -1% | -8% | -6
CCCc1cc(C(=O)Nc2ccc(C(=O)c3ccc(C)cc3)cc2)n(C)n1 | ? | ? | 0% | 5% | -22
O=C(NC(=S)N1CCc2ccccc21)c1ccccc1Br | ? | 0.1µM* | 0% | 0.89µM* | 12
c1ccc(-c2nc(NCc3ccco3)c3ccccc3n2)nc1 | 7.3µM* | 1.3µM* | 0% | 2.8µM* | -4
